Screening data: PubChem BioAssay, The Scripps Research Institute Molecular Screening Center
TEAD-YAP inh: TEAD-YAP interaction inhibition; inhibition, % at 9.12 µM; HEK-TIYL cells, TEAD-Gal4/YAP UAS-luciferase luminescence; 640,000 compounds, 1.4% hits; in the data active = inhibition above about 32%;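 note: 0% = median of test compound wells and 100% = reference inhibitor wells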
FBW7 act: activators of human E3 ligase FBW7; 650,000 compounds, 0.13% hits; normalized activity (activation), % at 26.1 µM; AID 1259310; AlphaScreen FBW7–phospho-cyclin E peptide binding, activator screen; Q969H0; in the data active = normalized activity above about 1.9%;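 note: purified mutant Fbw7 with reduced substrate affinity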
MITF inh: inhibitors of human MITF | O75030 | AlphaScreen MITF homodimerization, bead proximity signal | inhibition, % at 2.6 µM | 650,000 compounds, 0.91% hits | AID 1259374; in the data active = inhibition above about 50%;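 note: 0% = vehicle wells with protein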
GPR151 activ: activates the human receptor GPR151; Q8TDV0; activation, % at 11.2 µM; 650,000 compounds, 1% hits; PathHunter beta-arrestin GPR151 cells, luminescence; in the data active = activation above about 4.9%;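 note: 0% = median of compound wells and 100% = cells with positive control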
Target sequence (Q8TDV0 whole entry, looked up): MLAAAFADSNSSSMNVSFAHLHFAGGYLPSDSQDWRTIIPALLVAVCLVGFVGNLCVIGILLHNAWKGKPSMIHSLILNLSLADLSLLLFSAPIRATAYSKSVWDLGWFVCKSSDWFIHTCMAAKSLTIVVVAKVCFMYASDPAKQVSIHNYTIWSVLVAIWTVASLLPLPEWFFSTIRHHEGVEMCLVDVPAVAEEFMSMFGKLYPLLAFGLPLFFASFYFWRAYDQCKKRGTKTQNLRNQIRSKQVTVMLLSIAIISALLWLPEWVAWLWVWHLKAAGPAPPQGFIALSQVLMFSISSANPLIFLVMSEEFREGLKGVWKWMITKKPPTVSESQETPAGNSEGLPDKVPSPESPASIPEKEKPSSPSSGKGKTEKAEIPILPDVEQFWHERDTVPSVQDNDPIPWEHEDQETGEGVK
Numbers without * were called inactive; ! = repeats disagree. Rows were chosen to be rich in hits. Some 3.4% of all compounds tested hit in one or more screens of this group.

SMILES	TEAD-YAP inh	FBW7 act	MITF inh	GPR151 activ
CCCOc1cc(C)c2c(=O)c(Oc3ccccc3)c(C(F)(F)F)oc2c1	-12	1	20	-1
NC(=O)c1ccccc1NC(=O)c1ncoc1-c1ccccc1C(F)(F)F	49*	0	0	-2
COc1ccc(-c2nc3c(=O)n(C)c(=O)nc-3n(C)n2)cc1	98*	0	5	-9
Nc1nonc1-n1nnc(C(=O)N/N=C/c2cccs2)c1CN1CCc2ccccc21	-1	0	-6	2
Cc1sc2ncnc(NC(C)c3ccc(-n4ccnc4)cc3)c2c1C (configuration not stated)	47*	0	5	1
COc1ccc(C(=O)O/N=C(\N)c2cccnc2)cc1[N+](=O)[O-]	-2	0	2	1
CN(Cc1ccccc1)Cc1cc(-c2ncccn2)ccc1O	1	0	-4	1
Clc1ccc2nc(-c3ccc4c(c3)OCO4)cn2c1	73*	0	-16	-9
CCOc1ccc(NC(=O)c2ccc(F)c(S(=O)(=O)N3CCN(CC)CC3)c2)cc1	24	0	11	0
Fc1ccc(-c2cnc3ccc4ccncc4c3c2)cc1	-8	0	16	0
CCCN(C(=O)c1ccccc1)c1c(C)n(C)n(-c2ccccc2)c1=O	-15	0	-19	-1
COCCn1c(C)cc(C(=O)COC(=O)c2ccccc2Br)c1C	82*	0	7	-6
O=C1c2cccc3cccc(c23)C(=O)N1Cc1ccco1	-4	0	16	-2
CN(C)C(=O)C(=O)Nc1ccc(Cl)c(C(=O)N2CCC(Oc3ccc(F)cc3)CC2)c1	47*	0	8	0
Cc1noc(C)c1S(=O)(=O)N1CCCC(C(=O)NCc2ccc(Cl)cc2)C1 (configuration not stated)	12	0	9	1
CCCOc1ccc(C(=O)Nc2nc3ccccc3s2)cc1	6	0	-10	-3
CCOC(=O)c1c(Cl)nc(Cl)c(Cl)c1Nc1ccc(OC(F)(F)F)cc1	51*	0	-13	-1
NC(=O)c1sc2nc3cc4c(cc3cc2c1N)OCO4	73*	0	-4	-2
Cc1ccccc1Cc1c(C)nc2c(C(=O)N3CCN(c4cccc(Cl)c4)CC3)cnn2c1C	4	0	6	3
O=C(N/N=C/c1cc(Br)c(O)c(Br)c1)c1cc(O)c(O)c(O)c1	1	0	90*	2
CC1CN(c2nc(-c3ccc(Cl)cc3)cs2)CC(C)O1 (configuration not stated)	-12	0	-14	-1
COc1ccc(CC(=O)N2CC(=O)Nc3ccccc32)cc1OC	25	0	7	0
Cc1nc2c(c(C)c1CCC(=O)N1CCCCCC1)c(=O)n(C)c(=O)n2C	51*	0	0	0
Cc1ccc(-c2cccc3cnc(Nc4ccc(C(=O)N5CCOCC5)cc4)nc23)cn1	49*	0	22	0
O=C(NCc1ccco1)c1ccc(N2CC3CC(C2)c2cccc(=O)n2C3)c(NC(=O)c2ccncc2)c1 (configuration not stated)	45*	0	2	0
SMILES	TEAD-YAP inh	FBW7 act	MITF inh	GPR151 activ
COc1ccc(C2Oc3c(cccc3OC)C=C2[N+](=O)[O-])cc1OC (configuration not stated)	43*	0	14	-2
COc1ccc(S(=O)(=O)Nc2ccc(OC)cc2OC)cc1	61*	0	-1	0
CCc1ccc2[nH]c3nc(N/N=C/c4ccc(O)cc4)nnc3c2c1	-5	0	-2	2
COC(=O)C(C)Oc1ccc2c(oc(=O)c3cc(OC)ccc32)c1C (configuration not stated)	-3	1	13	-1
O=[N+]([O-])c1cccc(-c2nc(-c3ccccc3Cl)no2)c1	-11	2.1*	6	0
CC(=O)NC(c1ccccc1Cl)c1ccc2cccnc2c1O (configuration not stated)	90*	-2	37	1
O=C1OCCN1CC(=O)N1CCc2c([nH]c3ccccc23)C1c1cc(F)ccc1F (configuration not stated)	-37	0	-3	-1
Cc1cc(C)cc(N2C(=O)CS(=O)(=O)C2c2cccc(Br)c2)c1 (configuration not stated)	8	0	-2	0
C/C(=N\N=C1/NC(=O)C(C)S1)c1ccc(C)cc1 (configuration not stated)	47*	0	-1	0
COc1ccc(N2C(=O)/C(=C\c3ccc([N+](=O)[O-])s3)C(=O)NC2=S)cc1	-4	0	59*	-1
Cc1cc(/C=C2\C(=O)NC(=O)N(c3cccc(F)c3)C2=O)c(C)n1C	1	0	55*	1
Cc1cc(Nc2ccccc2C)nc(-n2nc(C)cc2C)n1	70*	0	18	-2
CCOC(=O)c1c(N2C(N)=C(C#N)C(c3cc(OC)c(OC)c(OC)c3)C3=C2CCCC3=O)sc2c1CCCCC2 (configuration not stated)	-8	0	-3	1
COCCn1c(=S)[nH]c2cc(C(=O)NC(C)C)ccc2c1=O	-4	0	5	2
COC(=O)c1sccc1NC(=S)Nc1ccc(F)cc1	-4	0	-5	0
COc1cc(-c2[nH]nc3c2C(c2ccccc2Cl)C(C#N)=C(N)O3)cc(OC)c1OC (configuration not stated)	16	0	-3	-1
CN1CCN(c2ccc(-c3nc(NCCO)c4ncn(-c5ccccc5)c4n3)cc2)CC1	73*	0	-11	0
Cc1ccc(-c2nc(C=Nc3ccc(Br)cc3Br)c(O)o2)cc1	-4	0	0	1
CC(C)c1ccc(C(NC(=O)C2CCCCC2)c2ccc3cccnc3c2O)cc1 (configuration not stated)	19	1	5	2
CCn1c(SCC(=O)Nc2ccccc2Cl)nnc1C(C)C	19	0	6	1
Cc1ccc2[nH]c3c(c2c1)CCCC3NCc1ccc(Cl)cc1 (configuration not stated)	43*	0	11	1
CCCCN(CCCC)c1nc(N)ncc1[N+](=O)[O-]	34*	0	3	1
CCOC(=O)C1=C(C(F)(F)F)Nc2ncnn2C1c1ccc(OC)c(OC)c1 (configuration not stated)	8	0	17	-1
COc1ccc(NC(=O)c2ccc3c(c2)OCCO3)cc1	75*	0	-3	-5
Cc1cccc(NC(c2ccc(F)cc2)c2ccc3cccnc3c2O)n1 (configuration not stated)	86*	0	26	-2
SMILES	TEAD-YAP inh	FBW7 act	MITF inh	GPR151 activ
CCNS(=O)(=O)c1ccc(NC(=O)c2ccccc2OCC)cc1	7	1	19	0
NNC(=O)c1[nH]ncc1[N+](=O)[O-]	-11	0	5	-3
O=C(COC(=O)/C=C/c1cccc(Cl)c1)Nc1ccc(S(=O)(=O)N2CCCC2)cc1	6	0	13	0
COC(=O)c1cnc(Nc2ccc(OC)c(Cl)c2)c2ccccc12	-13	2.4*	9	0
O=[N+]([O-])c1cc(Cl)c(Sc2nc3ccccc3s2)c(Cl)c1	49*	1	35	0
CC(=O)NCCn1c(=S)[nH]c2ccc(N3CCOCC3)cc2c1=O	1	0	-7	1
CCCCOC(=O)C1=C(C)NC(=O)NC1c1ccc(OCCC)cc1 (configuration not stated)	20	0	5	0
Nc1cccc(-c2nc(Nc3ccccc3)c3ncn(-c4ccsc4)c3n2)c1	49*	0	1	0
COc1cc(CO)ccc1OCC(=O)NCc1ccc(Cl)cc1	7	0	6	0
